# Screens: PubChem, National Center for Advancing Translational Sciences (NCATS)
# Most compounds without a hit are left out; they make up all but 9.2% or so of the library.
# ELG1 genotoxic: qHTS screen for small molecules that induce genotoxicity in human embryonic kidney (HEK293T) cells expressing luciferase-tagged ELG1 | AID 504466, 2011 | Potency, µM (top dose mostly 46 µM), for the others: at the highest dose activity change, positive = activation, actives largely listed as activators | HEK293T ELG1-luciferase reporter, luminescence, 16 h | hit rate 1.3% among 330,000; also: % of control where 0% means no effect; nearly all actives have a fitted effect of over 60% in size
#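 Cells (2,000/well) expressing the ELG1-luciferase fusion are dosed by pin tool and kept 16 hr at 37 °C, 5% CO2. Signal comes from ONE-Glo luciferase reagent after 30 min at room temperature.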
# Rab9 promoter act: qHTS Assay for Rab9 Promoter Activators. Huh7 Rab9 promoter-luciferase reporter, luminescence, 24 h. Potency, µM (series often up to 9.22 µM), inactives show at the highest dose activation, negative = inhibition, hits mostly activators. hit rate 2.8% among 320,000; also: % of control where 0% means no effect; nearly all actives have a fitted effect of over 60% in size
#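 Luminescence from Amplite-detected luciferase (10 minutes, ambient) reports Rab9 promoter activation. Before that, stable Rab9-luciferase Huh7 cells (1500/well, reduced-serum OP-MEM I plus 10% FBS) were exposed to compound for 24 hours at 37C.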
# FLuc counter: qHTS profiling assay for firefly luciferase inhibitor/activator using purifed enzyme and Km concentrations of substrates (counterscreen for miR-21 project). Luciferin 4-monooxygenase (Photinus pyralis), P08659. purified FLuc, Km substrates, luminescence inhibition. Potency, µM (doses to about 57.5 µM), inactives show at the highest dose activity change, negative = inhibition, actives largely listed as inhibitors. hit rate 6.9% among 360,000;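 also: plate controls were vehicle for no effect and reference inhibitor for full effect; nearly all actives have a fitted effect of over 55% in size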
# Target sequence (P08659 whole entry, looked up): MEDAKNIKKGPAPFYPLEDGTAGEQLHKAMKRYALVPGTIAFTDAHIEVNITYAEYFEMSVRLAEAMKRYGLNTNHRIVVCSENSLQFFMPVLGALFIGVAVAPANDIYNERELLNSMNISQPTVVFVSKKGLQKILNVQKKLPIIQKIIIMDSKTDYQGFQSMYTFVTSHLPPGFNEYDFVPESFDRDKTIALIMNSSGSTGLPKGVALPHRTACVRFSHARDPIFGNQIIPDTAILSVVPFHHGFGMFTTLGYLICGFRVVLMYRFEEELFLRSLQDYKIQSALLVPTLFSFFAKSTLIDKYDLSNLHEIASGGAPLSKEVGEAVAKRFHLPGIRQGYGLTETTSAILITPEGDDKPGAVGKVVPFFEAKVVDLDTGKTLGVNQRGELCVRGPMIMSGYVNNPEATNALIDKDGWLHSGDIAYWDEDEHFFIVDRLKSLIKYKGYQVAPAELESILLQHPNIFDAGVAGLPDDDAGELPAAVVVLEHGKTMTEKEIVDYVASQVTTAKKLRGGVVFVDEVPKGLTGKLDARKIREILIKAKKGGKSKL
#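 Biochemical qHTS of compounds, final roughly 60 µM downward over six points, against 10 nM purified firefly luciferase using Km concentrations of substrates (10 uM D-luciferin, 10 uM ATP) in Tris acetate pH 7.5 buffer; luminescence output.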
# ELG1 repair inh: qHTS screen for small molecules that inhibit ELG1-dependent DNA repair in human embryonic kidney (HEK293T) cells expressing luciferase-tagged ELG1; HEK293T ELG1-luciferase reporter, luminescence, 16 h; DNA damage induced by 5-fluorouridine; Potency, µM (top dose mostly 46.1 µM), for inactives: at the top dose activity change, negative = inhibition, actives largely listed as inhibitors; hit rate 2.3% among 330,000; also: % is scaled to controls: 0 for no effect and ±100 for the full control effect; nearly all actives have a fitted effect of over 55% in size
#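 Quantitative HTS, concentration-response format. 2,000 cells/well co-treated with 5-fluorouridine and compound, 16 hr in 5% CO2 at 37 °C; ONE-Glo luminescence read after 30 min.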
# NPC1 prom act: qHTS Assay for NPC1 Promoter Activators | Huh7 NPC1 promoter luciferase reporter, 24 h | hit rate 2.4% among 320,000 | Potency, µM (titrated, usually from 9.22 µM), without a hit: at the top dose activation, most hits filed as activators; also: % of control where 0% means no effect; nearly all actives have a fitted effect of over 60% in size
#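 NPC1 promoter–luciferase Huh7 cells; 24 h compound; luminescence.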
# SMN2 splice up: qHTS Assay for Enhancers of SMN2 Splice Variant Expression; HEK293 SMN2-luciferase splicing reporter, luminescence, 30-36 h; Potency, µM (titrated, usually from 46.1 µM), inactives show top-dose activity change, positive = activation, actives largely listed as activators; hit rate 2.8% among 210,000; AID 1458, 2008; also: % of control where 0% means no effect; nearly all actives have a fitted effect of over 55% in size
#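 HEK293 cells carry an SMN2 minigene-luciferase reporter in which exon 7 inclusion puts luciferase in frame. Cells were seeded at 2000 cells/well, attached for 10-12 hours, then exposed to compounds for 30-36 hours at 37C before ONE-Glo luminescence.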
# Active calls of the source: *; ? = inconclusive; . = no result given; [ ] = another dose, or the depositor's remark. Calls follow the shape of the dose curve; as a rule, active = well fitted curve in the direction sought with a large enough effect; inconclusive = small, poorly fitted or top-dose-only effect, or another doubt; inactive = no such curve, though single readings can be large; an effect the other way counts as inactive or inconclusive. Potency is read from the fitted curve at half-maximal effect.
SMILES,ELG1 genotoxic,Rab9 promoter act,FLuc counter,ELG1 repair inh,NPC1 prom act,SMN2 splice up
O=C1/C(=C\c2ccc(O)cc2)SC(=S)N1Cc1ccccc1,0.6%,-2.0%,-19.0%,3.1%,0.4%,.
Cc1ccnc(N/N=C/c2ccco2)n1,?,26.0%,16.9µM*,?,?,?
O=C(c1cnc(-c2ccccc2)s1)c1ccc(Cl)cc1Cl,-1.0%,8.3%,?,6.4%,-2.1%,-0.4%
Cc1cccc(COc2ccccc2C(=O)OCC(=O)N(C)c2c(N)n(Cc3ccccc3)c(=O)[nH]c2=O)c1,-11.9%,16.4%,-18.3%,20.6µM*,-3.7%,.
Cc1ccc(-c2cn3nc(N4CCCC(C(=O)Nc5ccc(F)cc5)C4)sc3n2)cc1 (stereo unspecified),.,.,12µM*,.,.,.
Clc1ccc(-c2csc(N3CCC(c4ccccc4)C3)n2)cc1 (stereo unspecified),?,3.55µM*,2.69µM*,?,3.55µM*,2.2%
COc1ccc(-c2noc(N3CCC(C(=O)Nc4cc(OC)ccc4OC)CC3)n2)cc1,-6.3%,6.8%,-16.3%,?,0.0%,.
Cc1nnc(NC(=O)Cn2nc(C)c3ccccc3c2=O)s1,-0.5%,-2.5%,-2.2%,6.6%,-0.2%,-2.4%
Cc1nn(-c2ccccc2)c(N)c1N=O,7.1%,-2.7%,5.2%,0.0%,-3.7%,.
COc1ccc(NC(=O)Nc2ccccc2F)cc1Cl,5.17µM*,1.41µM*,?,?,1.78µM*,10µM*
COc1ccccc1Nc1nc(NCc2ccco2)c2ccccc2n1,-10.3%,-14.4%,19µM*,20.6µM*,2.2%,.
O=C(Nc1ccccn1)C1CCCN(c2ncnc3c2nc2n3CCCCC2)C1 (stereo unspecified),-7.2%,-9.4%,-1.5%,-26.8%,-3.0%,.
COc1ccc(NC(=O)c2cc3ccccc3o2)cc1OC,?,?,15.1µM*,?,6.9%,.
Cc1cccc(N(CC(=O)NC2CCCCC2)C(=O)CCCC(=O)Nc2ccccn2)c1C,-4.2%,0.0%,2.4%,0.4%,3.5%,.
Cc1ccc2c(CN3CC(C)CC(C)C3)cc(=O)oc2c1C (stereo unspecified),-0.1%,-4.6%,-14.1%,7.5%,1.1%,.
CCC(C)NC(=O)CNC(=O)c1nn(-c2ccc(OC)cc2OC)c(=O)c2ccccc12 (stereo unspecified),-2.6%,2.6%,-5.0%,21.9%,3.6%,.
COc1ccc(-c2nc(CSCC(=O)NCc3ccc4c(c3)OCO4)c(C)o2)cc1OC,-5.0%,0.9%,0.1%,?,-2.5%,-61.8%
CN(C)/C=C/C(=O)c1ccc(Oc2ncccn2)cc1,14.8%,0.1%,6.1%,9.1%,-2.6%,15.0%
COc1ccc(/C=N/Nc2nc3ccccc3[nH]2)cc1OC,11.1%,?,7.57µM*,?,?,0.8%[1.84 µM]
COC(=O)c1ccc(NC(=O)C(=O)N2CCCC2)cc1,?,?,21.3µM*,?,2.82µM*,?
CCOc1ccc(CNC(=O)CN2C(=O)CSc3c2c(C)nn3-c2ccccc2)cc1,.,.,-0.9%,.,.,.
COc1ccccc1Nc1nc(-c2sc(N)nc2C)cs1,1.1%,3.3%,?,?,-0.3%,.
COc1ccc(NS(=O)(=O)c2cc(NC(=O)c3ccc(=O)[nH]n3)ccc2C)cc1,0.5%,-11.5%,1.4%,?,-19.2%,.
Cc1sc(NC(=O)c2ccco2)nc1-c1ccccc1,?,1.58µM*,2.13µM*,?,3.55µM*,4.47µM*
Nc1ccccc1C(=O)Nc1ccc(Cl)cc1Cl,?,2.51µM*,10.7µM*,?,?,.
SMILES,ELG1 genotoxic,Rab9 promoter act,FLuc counter,ELG1 repair inh,NPC1 prom act,SMN2 splice up
O=c1c2c([N+](=O)[O-])cc([N+](=O)[O-])cc2nc2ccccn12,-0.1%,0.9%,2.6%,-2.5%,-1.2%,.
Cc1ccc(/C(N)=N/OC(=O)c2cc(-c3ccccc3)nc3ccccc23)cc1,-0.4%,-0.6%,13.5µM*,3.1%,-0.4%,7.4%
O=C1c2ccccc2C(=O)N1CSc1nnc(Nc2ccccc2)s1,12.3%,?,0.1%,10.4%,0.6%,12.1%
CCOc1ccc(-c2nc(S(=O)(=O)c3ccccc3)c(NCc3cccnc3)o2)cc1,9.8%,-3.2%,14.2%,14.6µM*,-10.1%,?
Cc1nc2c(sc3nc(N4CCOCC4)c4c(c32)CC(C)(C)OC4)c(-c2ccccc2)c1C(=O)O,-6.2%,-0.1%,-0.6%,3.66µM*,-1.6%,.
CC(=O)c1ccc(-c2nnc(CCC(=O)N3CCCC(C(=O)CC(C)C)C3)o2)s1 (stereo unspecified),?,3.55µM*,19µM*,?,4.47µM*,.
Cc1ccc(NC(=O)c2ccc(N3CCOCC3)c([N+](=O)[O-])c2)cc1S(=O)(=O)N1CCOCC1,-10.2%,-13.8%,2.0%,20.6µM*,-7.1%,-51.6%
Cc1[nH]c2ccc(C(=O)Nc3ccc(F)cc3)cc2c1C,.,.,23.9µM*,.,.,.
O=C(OCc1ccc(C(=O)c2ccccc2)cc1)c1cccc(-c2nnc(-c3ccccc3)o2)c1,?,1.12µM*,10.7µM*,-24.5%,?,?
COCn1c(-c2cccc(Br)c2)nc2ccccc21,?,21.7%,16.9µM*,?,1.8%,.
COc1ccccc1OCCNC(=O)c1ccc(Br)cc1,?,-0.4%[1.84 µM],23.9µM*,?,?,.
CCCCCCc1cc2cc(C(N)=O)c(=N)oc2cc1O,-7.5%,-1.4%,16.9µM*,?,1.7%,-2.1%
Cc1ccc2onc(CNC(=O)NCc3cccc(Cl)c3)c2c1,.,.,-16.7%,.,.,.
O=c1c2cc(F)ccc2sn1-c1ccc(F)cc1,-0.4%,29.5%,?,18.9%,17.3%,.
Cc1ccccc1-c1nnc(CS(=O)(=O)c2ccccc2)o1,?,1.12µM*,4.78µM*,?,1.12µM*,.
COc1ccc(NC(=O)COc2ccc(C)nc2[N+](=O)[O-])cc1S(N)(=O)=O,-0.3%,-2.3%,-1.0%,11.1%,-1.1%,.
